Compound activity: PubChem, National Center for Advancing Translational Sciences (NCATS)
SMN2 splice up: enhancers of SMN2 splice variant expression; HEK293 SMN2-luciferase splicing reporter, luminescence, 30-36 h; Potency, µM (top dose mostly 46.1 µM), without a hit: top-dose activity change, positive = activation, most hits filed as activators; 2.8% of 210,000 active; further: % of control where 0% means no effect; nearly all actives have a fitted effect of over 55% in size
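HEK293 cells carry an SMN2 […]–luciferase reporter in which exon 7 inclusion puts luciferase in frame. Cells were plated 10-12 h before compound addition, then incubated 30-36 h at 37C. ONE-Glo luminescence was read; sodium butyrate at 4.5 mM final served as control.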
NPC1 prom act: activates the NPC1 promoter. Huh7 NPC1 promoter luciferase reporter, 24 h. Potency, µM (doses to about 9.22 µM), without a hit: top-dose activation, usual class: activators. 2.4% of 320,000 active. AID 485313; further: % of control where 0% means no effect; nearly all actives have a fitted effect of over 60% in size
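Readout is luciferase luminescence, reflecting NPC1 promoter activation in stably transfected Huh7 cells after 24 h compound exposure at 37 °C in reduced-serum medium with 10% FBS.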
Rab9 prom act: activates the Rab9 promoter | 2.8% of 320,000 active | Potency, µM (series often up to 9.22 µM), for inactives: top-dose activation, negative = inhibition, actives largely listed as activators | Huh7 Rab9 promoter-luciferase reporter, luminescence, 24 h; further: % of control where 0% means no effect; nearly all actives have a fitted effect of over 60% in size
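Luminescence read-out: Huh7 cells stably expressing Rab9-luciferase, treated 24 h with compound at 37 °C, then lysed with luciferase reagent for 10 min at ambient before reading.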
ELG1 genotoxic: inducers of genotoxicity in HEK293T ELG1-luciferase cells; Potency, µM (doses to about 46 µM), without a hit: at the top dose activity change, positive = activation, actives largely listed as activators; HEK293T ELG1-luciferase reporter, luminescence, 16 h; 1.3% of 330,000 active; AID 504466; further: % of control where 0% means no effect; nearly all actives have a fitted effect of over 60% in size
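HEK293T cells expressing luciferase-tagged ELG1 were exposed to compound or DMSO vehicle for 16 hr at 37 °C and 5% CO2. Luciferase activity was then measured with ONE-Glo after 30 min at room temperature.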
FLuc counter: inhibits or activates purified firefly luciferase, miR-21 counter-screen; AID 588342; Potency, µM (titrated, usually from 57.5 µM), for the others: top-dose activity change, negative = inhibition, most hits filed as inhibitors; 6.9% of 360,000 active; purified FLuc, Km substrates, luminescence inhibition;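 further: plate controls were vehicle for no effect and reference inhibitor for full effect; nearly all actives have a fitted effect of over 55% in size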
Target sequence (P08659 whole entry, looked up): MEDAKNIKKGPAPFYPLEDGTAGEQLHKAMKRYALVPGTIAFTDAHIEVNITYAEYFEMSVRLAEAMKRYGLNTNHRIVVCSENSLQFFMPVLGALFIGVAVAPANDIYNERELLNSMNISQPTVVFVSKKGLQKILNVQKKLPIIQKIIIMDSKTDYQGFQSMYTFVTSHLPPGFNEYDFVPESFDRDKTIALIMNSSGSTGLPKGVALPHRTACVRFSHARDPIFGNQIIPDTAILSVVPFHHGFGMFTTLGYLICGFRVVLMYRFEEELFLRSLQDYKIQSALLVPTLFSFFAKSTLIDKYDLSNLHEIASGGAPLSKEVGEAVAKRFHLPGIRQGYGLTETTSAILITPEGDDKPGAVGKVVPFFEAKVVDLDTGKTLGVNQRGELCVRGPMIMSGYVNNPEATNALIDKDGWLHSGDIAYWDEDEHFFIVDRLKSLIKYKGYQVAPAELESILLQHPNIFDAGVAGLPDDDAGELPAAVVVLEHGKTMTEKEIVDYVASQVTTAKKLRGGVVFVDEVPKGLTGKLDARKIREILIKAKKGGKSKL
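Biochemical qHTS of compounds, final roughly 60 µM downward over six points, against 10 nM purified firefly luciferase using Km concentrations of substrates (10 uM D-luciferin, 10 uM ATP) in Tris acetate pH 7.5 buffer; luminescence output.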
ELG1 repair inh: ELG1-dependent DNA repair inhibition; HEK293T ELG1-luciferase reporter, luminescence, 16 h; DNA damage induced by 5-fluorouridine; AID 504467; 2.3% of 330,000 active; Potency, µM (titrated, usually from 46.1 µM), for the others: top-dose activity change, negative = inhibition, most hits filed as inhibitors; further: on the % scale 0 is the no-effect control and ±100 the full control effect; nearly all actives have a fitted effect of over 55% in size
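Step one: seed 2,000 cells per well. Step two: pin-transfer compound or DMSO alongside 5-fluorouridine. Step three: incubate 16 hr, 37 °C, 5% CO2. Step four: add ONE-Glo, wait 30 min, read luminescence.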
* marks the source's active call; other numbers are inactive results; ? = inconclusive; / = no result shown; [ ] = dose if it differs, or a comment. Only some compounds are listed: those with a hit (about 9.2% of all), similar ones and a draw of the others. The call rests on the fitted dose curve; in most records, active means well fitted curve in the direction sought with a large enough effect; inconclusive means small, poorly fitted or top-dose-only effect, or another doubt; inactive means no such curve, though single readings can be large; an effect the other way counts as inactive or inconclusive. Potency means the concentration at half of the fitted maximal effect.

SMILES	SMN2 splice up	NPC1 prom act	Rab9 prom act	ELG1 genotoxic	FLuc counter	ELG1 repair inh
O=C(NCCCc1ccccc1)c1cccs1	-8.7%	?	26.0%	12.4%	?	?
Cc1cc(/C=C2\NC(=O)NC2=O)c(C)n1-c1cccnc1	/	22.4%	1.3%	16.7%	15.1µM*	8.4%
CCC(NC(=O)c1cc(COc2ccc(F)cc2Cl)on1)c1ccncc1 (stereo not given)	/	-1.1%	-4.4%	0.2%	21.3µM*	?
O=C(c1cc(COc2cccc(C(F)(F)F)c2)on1)N1C[C@H]2CC[C@H]1C2	/	2.82µM*	2.24µM*	?	15.1µM*	?
O=C(NCc1ccc(Cl)cc1)c1ccc(CSc2nc3ccncc3[nH]2)cc1	/	0.7%	-1.4%	-9.1%	-11.2%	?
CC(C)(C)C1=CC(=Nc2ccccc2N)C=C(C(C)(C)C)C1=O	2.4%	-0.6%	-8.1%	1.5%	0.1%	3.5%
O=C(CC1C(=O)NCCN1Cc1ccccc1)NCCC1=CCCCC1 (stereo not given)	/	-12.5%	-1.2%	1.6%	3.1%	8.9%
c1ccc(CCNc2nc(-c3ccccn3)cs2)cc1	?	3.55µM*	2µM*	?	6.75µM*	?
CCN(CC)c1ccc(/C=N/NC(=O)c2cnccn2)cc1	20µM*	-9.0%	?	11.6µM*	12µM*	?
Nc1ccc2oc(=O)c3ccccc3c2c1	14.1µM*	?	?	?	-18.8%	?
CCCc1ccc2oc(C(=O)N(C)Cc3cnccn3)c(C)c2c1	/	1.9%	0.5%	11.7%	-5.3%	0.4%
CC(C)[C@H](NC(=O)N1c2ccccc2NC(=O)[C@@H]1C(C)C)C(=O)N[C@H](Cc1ccccc1)C(=O)O	/	2.5%	-4.2%	6.9%	5.3%	16.9%
O=C1C(Cl)=C(Nc2ccc(S(=O)(=O)Nc3ccccn3)cc2)C(=O)c2ccccc21	-21.6%[9.22 µM]	/	/	/	/	/
O=C(COC(=O)c1ccccc1[N+](=O)[O-])c1ccc(C2CCCCC2)cc1	-55.7%	-2.1%	9.0%	2.2%	0.135µM*	?
CCOc1ccc(S(=O)(=O)N2CCC(C(=O)N3CCCC3)CC2)cc1C	/	-2.7%	-0.5%	-7.0%	-0.1%	-0.4%
Cc1ccccc1NC(=O)c1ccc2nc(N3CCOCC3)sc2c1	/	-2.4%	?	11.6%	-11.1%	?
COc1ccc(C2=NN(C(=O)CSc3ncccn3)C(c3cccc(OC)c3OC)C2)cc1 (stereo not given)	-3.9%	1.0%	1.3%	-1.8%	-2.5%	?
CCc1cc(C(=O)Nc2cnn(Cc3ccccc3C)c2)no1	17.8µM*	/	/	/	23.9µM*	/
O=C(Cc1ccc(Cl)cc1)c1ccc(O)cc1	/	3.55µM*	3.55µM*	?	15.1µM*	?
N/C(=N\OC(=O)c1ccc2c(c1)OCO2)c1ccncc1	/	3.16µM*	2.51µM*	?	1.51µM*	?
O=C(NCCOc1ccc(Cl)cc1)c1cccc(S(=O)(=O)N2CCCC2)c1	/	0.5%	1.8%	-2.0%	-1.9%	8.91µM*
Cc1ccc(Cl)cc1NC(=O)c1nnn(Cc2ccccc2)c1N	-7.7%	/	/	/	-9.6%	/
CCOc1cccc2c1OC(c1cc(OC)c(OC)c(OC)c1)N1N=C(c3ccc(C)o3)CC21 (stereo not given)	?	20.8%	25.1%	?	3.01µM*	?
COc1ccc(NC(=O)CCCc2nnc3n(C(C)C)c(=O)c4sccc4n23)cc1Cl	/	/	/	/	2.8%	/
O=C(NC1CCCC1)c1ccc(CSc2nc3cccnc3n2Cc2ccc(F)cc2)cc1	/	/	/	/	-8.4%	/
SMILES	SMN2 splice up	NPC1 prom act	Rab9 prom act	ELG1 genotoxic	FLuc counter	ELG1 repair inh
NC(=O)N/N=C/c1ccc2cccc(OCc3ccccc3)c2n1	/	-1.1%	0.9%	7.0%	19µM*	0.0%
O=C1NC(=S)N/C1=C/C=C/c1ccccc1	20.3%	18.2%	?	?	-14.1%	?
Cc1ccccc1Cn1nc(C)c(NC(=O)c2cc(CC(C)C)on2)c1C	-25.5%	0.0%	-16.1%	-8.4%	0.1%	25.9µM*
CC[C@@]1(O)C(=O)COc2c1cc1n(c2=O)Cc2c-1nc1cccc(C(C)C)c1c2[Si](C)(C)C	-46.7%	/	/	/	/	/
O=C(COc1cccc2cccnc12)N/N=C/c1ccccc1O	/	-2.1%	-6.5%	1.3%	-10.4%	8.2µM*
Cc1ccc(SCCNC(=O)c2ccc(C)c(S(=O)(=O)Nc3ccccc3C)c2)cc1	-18.2%	-3.6%	-8.3%	-15.1%	1.6%	2.91µM*
O=C(Nc1ccc(C(=O)N2CCOCC2)cc1)c1ccc([N+](=O)[O-])cc1	/	1.8%	-1.9%	-15.0%	-2.6%	0.9%
O=C(Nc1cccc(Br)c1)N1CCC(CN2CCCCC2)CC1	/	/	/	/	0.6%	/
CC(OC(=O)c1cccc(S(=O)(=O)N2CCOCC2)c1)C(=O)NC1CCCCC1C (stereo not given)	/	0.4%	4.1%	-3.8%	-0.4%	3.1%
COc1ccc(NC(=O)CCNS(=O)(=O)c2ccc3c(c2)CC(C)N3C(C)=O)cc1 (stereo not given)	/	-1.0%	-6.9%	-1.6%[9.26 µM]	-0.6%	-8.1%
Cc1ccc(C(=O)c2coc3ccc(O)c(Cl)c23)cc1	-0.6%	15.6%	-1.6%	?	19µM*	?
Cc1ccc2c(CC(=O)N3CCc4ccccc43)coc2c1	14.1µM*	3.55µM*	3.98µM*	?	4.26µM*	?
Cc1nn(Cc2ccc(Cl)c(Cl)c2)c(C)c1NC(=O)c1noc2c1CCCCC2	-46.5%	17.9%	-0.6%	1.8%	2.5%	1.2%
COc1ccc(/C=C/C(=O)c2ccc3c(c2)OCO3)c(OC)c1	15.8µM*	3.16µM*	2.82µM*	5.8µM*	2.13µM*	?
CC(=O)Nc1ccc2c(c1)OCO2	5.8%	-3.2%	0.6%	-0.7%	-2.2%	5.7%
COc1ccc(C(=O)c2cn(CC(=O)Nc3ccc4c(c3)OCCO4)c3ccc(OC)cc3c2=O)cc1	-14.6%	/	/	/	-16.3%	/
O=c1c2c3c(sc2nc2n1CCCC2)CCCCC3	3.3%	15.9%	10.9%	?	23.9µM*	?
CC1=NN(c2ccccc2)C(=O)C1C=Nc1ccc(N(C)C)cc1 (stereo not given)	/	10.6%	-2.9%	0.9%	?	6.51µM*
COc1ccc(Nc2ncc3c(n2)CC(c2ccc(OC)cc2)CC3=O)cc1 (stereo not given)	-42.9%	2.5%	-5.0%	0.1%	-2.2%	13µM*
Cc1ccc(O)c(C2=NNC(c3ccc(Cl)cc3)C2)c1 (stereo not given)	/	-0.2%	27.3%	5.1%	26.9µM*	18.1%
CN(C)/C=C(\C#N)C(=O)Nc1ccc(F)c(Cl)c1	/	3.55µM*	3.16µM*	?	?	?
O=C1NC(c2ccc(Cl)cc2)Nc2ccccc21 (stereo not given)	/	-10.5%	0.7%	-0.1%	0.9%	2.2%
CCCCC(NC(=O)Cc1c(C)c2cc3c4c(oc3c(C)c2oc1=O)CCCC4)C(=O)O (stereo not given)	/	-3.3%	-1.1%	-1.5%	?	3.7%
CC1CN(C(=O)C(C)OC(=O)c2ccc3ncsc3c2)CC(C)O1 (stereo not given)	/	-1.9%	0.0%	1.6%	-1.5%	9.8%
